High-throughput results from PubChem BioAssay.
Compounds with a hit are over-represented: about 6% of the library has one in this group of screens.
D1 antag – human D1 dopamine receptor antagonism; P21728; HEK293 TREx D1 cells, calcium flux, dopamine EC80; stronger effect = lower value; activity change, negative = inhibition, % at 10 µM; hit rate 3.2% among 360,000; AID 504652; in the data active means activity change below about -30%
Target sequence (P21728 whole entry, looked up): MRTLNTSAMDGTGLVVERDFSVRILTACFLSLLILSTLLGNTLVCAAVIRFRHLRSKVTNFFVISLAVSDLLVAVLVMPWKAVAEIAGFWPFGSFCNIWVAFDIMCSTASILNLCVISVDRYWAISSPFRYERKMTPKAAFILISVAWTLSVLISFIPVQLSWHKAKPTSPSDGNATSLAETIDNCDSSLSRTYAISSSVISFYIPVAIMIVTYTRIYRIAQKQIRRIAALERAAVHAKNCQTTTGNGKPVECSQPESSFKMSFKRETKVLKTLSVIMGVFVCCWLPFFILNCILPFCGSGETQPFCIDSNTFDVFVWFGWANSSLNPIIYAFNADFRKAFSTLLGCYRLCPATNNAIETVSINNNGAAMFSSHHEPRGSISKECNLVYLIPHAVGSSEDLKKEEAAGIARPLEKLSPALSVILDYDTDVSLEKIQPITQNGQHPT
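Kinetic fluorescence of a calcium dye serves as the read-out. D1-expressing Hek293 Trex cells, induced overnight at 30 C, are exposed to compound for 180 s before an EC80 dopamine addition, then read 180 s further.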
D1 potentiator – human D1 dopamine receptor positive modulation; potentiation, % at 10 µM; P21728; HEK293 TREx D1 cells, calcium flux, dopamine EC20 potentiation; hit rate 0.036% among 360,000; in the data active means potentiation above about 30%
DRD3 agonist – D3 dopamine receptor (human) agonism. P35462. D3R DiscoveRx beta-arrestin cells, luminescence, 90 min. max activation, %. hit rate 0.58% among 410,000; in the data active means max activation above about 30%
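Agonist mode: compounds and dopamine controls were applied to plated cells for 90 min at 37 degrees C after an overnight attachment at 1500 cells/well. Luminescent read-out followed 30 - 60 minutes at room temperature with DiscoveRx detection reagent.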
D3 antag – antagonists of human D3 dopamine receptor | AID 652054 | P35462 | D3R cells, DiscoveRx beta-arrestin luminescence, antagonist mode; stronger effect = lower value | hit rate 2.5% among 360,000 | max response, negative = inhibition, %; in the data active means max response below about -50%; inconclusive means no clear call, values can overlap the other calls
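Cells expressing the human receptor were seeded at 1500 cells/well, incubated overnight at 37 degrees C in 5% CO2, then exposed to library compounds with dopamine controls for 90 minutes at 37 degrees C before luminescent detection.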
D1 ag – activates the human D1 dopamine receptor. P21728. HEK293 T-REx D1 cells, calcium flux, agonist mode. activation, % at 2 µM. AID 504660. hit rate 1% among 360,000; in the data active means activation above about 30%
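Agonism was scored from calcium flux recorded over 180 s (1 read/s) after pintool compound addition, following a 10-cycle baseline. Cells were inducible force-coupled HEK293 TREx D1, plated overnight at 30 C and loaded with no-wash calcium dye.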
Numbers stand for hits; - = inactive; ? = inconclusive; . = no result given; ! = not active in a repeat.

SMILES	D1 antag	D1 potentiator	DRD3 agonist	D3 antag	D1 ag
C[C@H](CO)N1C[C@H](C)[C@@H](CN(C)S(C)(=O)=O)Oc2ccc(NC(=O)C3CC3)cc2C1=O	.	.	-	-	.
Cc1ccc(-n2c(SCC(=O)NCc3ccccc3)nc3n[nH]c(C)c3c2=N)cc1Cl	-	-	-	.	-
Cc1ccc(S(=O)(=O)N2CCOCC2)cc1NC(=O)CN1C(=O)NC2(CCCC2)C1=O	.	.	-	-	.
CCOc1ccc(-c2cc(CCCC(=O)NCCc3cc(OC)c(OC)c(OC)c3)no2)cc1	-	-	-	.	-
COc1ccccc1N1CCN(C(=O)c2nc(SC)ncc2Cl)CC1	-	-	-	.	-
CC(C)COP(=O)(c1ccc(N(C)C)cc1)C(O)c1cccnc1 (configuration not stated)	-86.5	-	-	-	-
CC1CCN(S(=O)(=O)c2ccc3c(c2)c(=O)c(C(=O)NCCc2ccccc2)cn3C)CC1	-	-	-	.	-
Cc1ccc(Cl)cc1NC(=O)C1CCN(c2nnc(C)c3c(C)n(-c4ccccc4)nc23)CC1	-	-	-	.	-
CCC(C(=O)NCc1ccccc1Cl)n1nc(C)c2sc3ccccc3c2c1=O (configuration not stated)	-	-	-	.	-
COC(=O)c1cccc(C(=O)Oc2cccc(Br)c2)n1	-	-	-	-	-
CNCCOc1ccccc1C(C)(C)C	-	-	-	-54	-
O=C(NCCSCc1ccco1)Nc1cccc(Cl)c1	-	-	-	-	-
CCOc1ccc(C(=O)Nc2ccc3oc(-c4ccc5ccccc5c4)nc3c2)cc1	-	-	-	.	-
O=C(CSc1nnc(-c2ccccc2F)n1C1CC1)NC(=O)c1cccc([N+](=O)[O-])c1	-	-	-	-56.6	-
COc1ccc(NC(=S)Nc2cc(C)[nH]n2)cc1Cl	-	-	-	-	-
CCc1c(C(=O)NNC(=S)NC2CCCCC2)csc1C	-	-	-	-	-
O=C(Nc1cnn(Cc2ccc(Cl)cc2Cl)c1)c1noc2c1CCc1ccccc1-2	-	-	-	.	-
CCOCCCNc1nc2c(C)cccn2c(=O)c1/C=C1\SC(=S)N(CC(C)C)C1=O	-	-	-	-	30
COC1CCN(C(=O)c2ccc(OC3CCN(CCc4ccccc4)CC3)cc2)CC1	-	-	-	-	-
NC(=O)CCC(NC(=O)c1ccc(Cl)cc1)C(=O)O (configuration not stated)	-	-	-	-	-
CCS(=O)(=O)Nc1cccc(C2=NN(C(C)=O)C(c3cccs3)C2)c1 (configuration not stated)	-47	-	-	-	-
Cc1ccc(CNC(=O)c2cc(=O)c3ccc(C)cc3o2)cc1	-	-	-	-	-
Cc1c(Cl)cccc1-n1ncc(C(=O)NCCN2CCN(C)CC2)c1C1CCN(C(=O)OC(C)(C)C)CC1	-	-	-	.	-
COc1cccc(/C=N/NC(=O)c2ccc(N(C)S(=O)(=O)c3ccccc3)cc2)c1OC	-36.3	-	-	-	-
Oc1c(Cl)cc(Cl)cc1C=Nc1ccc2c(c1)OCCO2	-	-	-	-52	-
SMILES	D1 antag	D1 potentiator	DRD3 agonist	D3 antag	D1 ag
CCOC(=O)c1ccc(S(=O)(=O)N2CCN(CC(=O)NC(=O)NC(C)(C)C)CC2)cc1	-	-	-	-71	-
CC1(C)CC(=O)c2cc(OCC(=O)NCCN3CCCc4ccccc43)ccc2O1	-	-	-	-68	-
O=C(O)c1cccc(S(=O)(=O)Nc2ccc3oc(=O)sc3c2)c1	-	-	-	-87.5	-
CN(C)c1nc(N/N=C/c2ccccc2O)nc(Nc2ccc(F)cc2)n1	-	-	-	-84.8	-
COC(=O)c1sc2ccccc2c1NC(=O)c1ccc(S(=O)(=O)N2CCCCC2C)cc1 (configuration not stated)	-	-	-	-	-
CCOCCCNc1nc(=S)[nH]c2cc(OC)c(OC)cc12	-	-	-	-	-
Cc1ccccc1-c1nc(CNC(=O)NC2CCCCC2)c(C)o1	-	-	-	.	-
O=C(CN1CCN(Cc2ccccc2)CC1)N1CCCc2ccccc21	-	-	-	-51	-
CCOC(=O)c1c(C)c(-c2ccccc2)n(CC(=O)Nc2cc(C)cc(C)c2)c1C	-	-	-	.	-
COc1ccc(OCCSc2nnc(CCNC(=O)c3ccc(Cl)c(Cl)c3)n2C)cc1	-36	-	-	-	-
Cc1nn(-c2ccc(N3CCCCC3)nn2)c(C)c1CCC(=O)Nc1ccc(F)cc1F	-	-	-	.	-
O=C(/C=C/c1ccc([N+](=O)[O-])cc1)c1cccs1	-	-	-	-	-
CCOc1ccc2nc(/N=C/c3nc(-c4ccc(Br)cc4)oc3O)sc2c1	-	-	-	-	37.1
Cc1ccc2nc(NC(=O)CSc3[nH]c(=O)ncc3C)sc2c1	-	-	-	.	-
O=[N+]([O-])c1cccnc1N1CCN(Cc2ccc3c(c2)OCO3)CC1	-36.6	-	-	-	-
N#CC1=C(N)N(c2cccc(Cl)c2)C2=C(C(=O)CCC2)C1c1cc(CN2CCOCC2)cs1 (configuration not stated)	-	-	-	.	-
CCCC(=O)Nc1sc(C(=O)OC)c(C)c1C(N)=O	-	-	-	-125	-
COc1ccc2c(c1)CCc1c(C(=O)Nc3c(C)nn(Cc4ccccc4)c3C)noc1-2	-32!	-	-	-	-
CCSC1=C(C#N)C(c2cccc(O)c2)CC(=O)N1 (configuration not stated)	-	-	-	-	-
COc1ccccc1NCC(O)COc1ccc(C(C)(C)C)cc1 (configuration not stated)	-	-	-	-	-
COCCNC(=S)N1CCN(c2nc(-c3ccc(F)cc3)cs2)CC1	-34.2	-	-	-	-
O=C(Nc1ccc(F)c(Cl)c1)C1CCN(S(=O)(=O)c2ccc3c(c2)CCCN3C(=O)C2CCC2)CC1	-	-	-	.	-
COc1ccc(OCC(=O)Nc2ccc(N3CCOCC3)cc2)cc1	-	-	-	-	-
C1=CC2CC1CC2CN1CCN(Cc2ccccc2)CC1 (configuration not stated)	-	-	-	-53.1	-
CCCN(C(=O)COC(=O)CCOc1ccccc1)c1c(N)n(Cc2ccccc2)c(=O)[nH]c1=O	-	-	-	-	-
Cc1cc(-c2ccc(S(=O)(=O)Nc3ccc(Cl)cc3C)cc2)on1	-	-	-	.	-
COc1ccc(CN2CCN(C(=O)c3cccs3)CC2)c(OC)c1OC	-34	-	-	-86	-
